# Test results reported in PubChem BioAssay (NCATS).
# Unmarked numbers belong to inactive results. Inconclusive results are not listed. A call without a number means that no potency is given here. Calls of active or inactive are those of the source. The call rests on the fitted dose curve; in most records, active means well fitted curve in the direction sought with a large enough effect; inconclusive means small, poorly fitted or top-dose-only effect, or another doubt; inactive means no such curve, though single readings can be large; an effect the other way counts as inactive or inconclusive.
# Tests used:
# [1] = Quantitative High-Throughput drug screen in 47 multiple myeloma cell lines against the NCATS MIPE library collection: FR4_PLB cell viability assay (AID 1918924; further: nearly all actives have a fitted effect of over 35% in size; further: potency means the concentration at half of the fitted maximal effect)
# Summary of the method: (§1)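 Myeloma cells (500 per well) were exposed to MIPE 4.0 compounds by pin transfer and incubated 48 hours at 37C, 5% CO2. Viability was read as ATP by CellTiter-Glo luminescence, normalised to DMSO (100%) and media-only (0%) wells.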
# [2] = Quantitative High-Throughput drug screen in 47 multiple myeloma cell lines against the NCATS MIPE library collection: Delta47_JCRB cell viability assay (AID 1918925; further: nearly all actives have a fitted effect of over 45% in size; further: potency means the concentration at half of the fitted maximal effect)
# Summary of the method: (§2)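 Approved and investigational drugs from MIPE 4.0 were added by pin tool to 500 cells per well. After 48 hours at 37C, ATP-based CellTiter-Glo luminescence indicated remaining viability.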
# [3] = Quantitative High-Throughput drug screen in 47 multiple myeloma cell lines against the NCATS MIPE library collection: EJM_DSMZ cell viability assay (AID 1918926; further: nearly all actives have a fitted effect of over 30% in size; further: potency means the concentration at half of the fitted maximal effect)
# Summary of the method: as §2
# [4] = Quantitative High-Throughput drug screen in 47 multiple myeloma cell lines against the NCATS MIPE library collection: AMO1_DSMZ cell viability assay (AID 1918927; further: nearly all actives have a fitted effect of over 30% in size; further: potency means the concentration at half of the fitted maximal effect)
# Summary of the method: as §2
# [5] = Quantitative High-Throughput drug screen in 47 multiple myeloma cell lines against the NCATS MIPE library collection: ARP1_JJKsccF8 cell viability assay (AID 1918928; further: nearly all actives have a fitted effect of over 40% in size; further: potency means the concentration at half of the fitted maximal effect)
# Summary of the method: (§3)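 Viability screen: myeloma cells (500/well) incubated 48 h at 37 °C, humidified 5% CO2, with pinned library compounds; CellTiter-Glo added, luminescence read; DMSO wells set 100%, medium-only wells 0%.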
# [6] = Quantitative High-Throughput drug screen in 47 multiple myeloma cell lines against the NCATS MIPE library collection: ARD_JJKsccE7 cell viability assay (AID 1918929; further: potency means the concentration at half of the fitted maximal effect)
# Summary of the method: as §2
# [7] = Quantitative High-Throughput drug screen in 47 multiple myeloma cell lines against the NCATS MIPE library collection: Karpas620_DSMZ cell viability assay (AID 1918959); further: nearly all actives have a fitted effect of over 30% in size; further: potency means the concentration at half of the fitted maximal effect
# Summary of the method: as §1
# [8] = Quantitative High-Throughput drug screen in 47 multiple myeloma cell lines against the NCATS MIPE library collection: KMM1_JCRB cell viability assay (AID 1918960); further: nearly all actives have a fitted effect of over 30% in size; further: potency means the concentration at half of the fitted maximal effect
# Summary of the method: as §3
# [9] = Quantitative High-Throughput drug screen in 47 multiple myeloma cell lines against the NCATS MIPE library collection: JIM3_ECACC cell viability assay (AID 1918963; further: nearly all actives have a fitted effect of over 35% in size; further: potency means the concentration at half of the fitted maximal effect)
# Summary of the method: as §1
# [10] = Quantitative High-Throughput drug screen in 47 multiple myeloma cell lines against the NCATS MIPE library collection: JJN3_DSMZ cell viability assay (AID 1918966; further: nearly all actives have a fitted effect of over 50% in size; further: potency means the concentration at half of the fitted maximal effect)
# Summary of the method: as §2
# [11] = Quantitative High-Throughput drug screen in 47 multiple myeloma cell lines against the NCATS MIPE library collection: H1112_PLB cell viability assay (AID 1918967; further: nearly all actives have a fitted effect of over 30% in size; further: potency means the concentration at half of the fitted maximal effect)
# Summary of the method: as §2
# [12] = Quantitative High-Throughput drug screen in 47 multiple myeloma cell lines against the NCATS MIPE library collection: Karpas25_ECACC cell viability assay (AID 1918968; further: nearly all actives have a fitted effect of over 35% in size; further: potency means the concentration at half of the fitted maximal effect)
# Summary of the method: as §2
# [13] = Quantitative High-Throughput drug screen in 47 multiple myeloma cell lines against the NCATS MIPE library collection: JIM1_ECACC cell viability assay (AID 1918964; further: potency means the concentration at half of the fitted maximal effect)
# Summary of the method: as §2
# [14] = Quantitative High-Throughput drug screen in 47 multiple myeloma cell lines against the NCATS MIPE library collection: KHM11_PLB cell viability assay (AID 1918962); further: nearly all actives have a fitted effect of over 35% in size; further: potency means the concentration at half of the fitted maximal effect
# Summary of the method: as §1
# [15] = Quantitative High-Throughput drug screen in 47 multiple myeloma cell lines against the NCATS MIPE library collection: INA6_PLB cell viability assay (AID 1918965; further: nearly all actives have a fitted effect of over 55% in size; further: potency means the concentration at half of the fitted maximal effect)
# Summary of the method: (§4)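 CellTiter-Glo ATP luminescence gave viability after 48 h compound treatment at 37C of 500 multiple myeloma cells per well. Normalisation used DMSO-only wells as 100% and media-only wells as 0% viability; primary qHTS of approved and investigational drugs.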
# [16] = target: Luciferin 4-monooxygenase (Photinus pyralis) (UniProt P08659); test: Primary firefly luciferase (FLuc) qHTS assay for identification of artifact compounds. (AID 1845220); conditions: outcome: dose series up to 54.1 µM; further: nearly all actives have a fitted effect of over 60% in size
# Summary of the method: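 Compounds sat 15 min at room temperature with 10 uM luciferin and 10 uM ATP (pH 7.6 Tris acetate). Firefly luciferase (10 nM final) was then added, and luminescence was read 5 min later. Data normalized to no-enzyme and DMSO controls were Hill-fitted.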
# [17] = Primary fluorescence-based thiol-reactive (MSTI) qHTS assay for identification of artifact compounds. (AID 1845221); further: nearly all actives have a fitted effect of over 65% in size; further: potency means the concentration at half of the fitted maximal effect
# Summary of the method: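 Curve-fitted percent inhibition (4-parameter Hill) derived from fluorescence, Ex 525/Em 598 nm, scaled with Acetyl-MSTI and MSTI; 1 h incubation at room temperature.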
# [18] = tested on: Nanoluciferase (engineered Oplophorus gracilirostris luciferase); test: Primary Nanoluciferase (NLuc) qHTS assay for identification of artifact compounds. (AID 1845222)
# Summary of the method: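 Luminescence from secreted NLuc (filtered, 1:55-diluted S16 cell medium) read 5 min after Nano-Glo substrate; compounds preincubated 15 min, RT. Hill fits of inhibition normalized to DMSO and no-enzyme.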
# [19] = Primary redox qHTS assay for identification of artifact compounds. (AID 1845223)
# Summary of the method: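 Redox-cycling detection via DTT (250 uM final) oxidation coupled to Amplex Red (25 uM)/HRP (250 mU/mL) in HBSS. 15 min preincubation plus 30 min after DTT, room temperature. Ex/Em 525/598 nm; 4-parameter Hill fit against DMSO and 10 uM DA3003.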
# [20] = Quantitative High-Throughput drug screen in 47 multiple myeloma cell lines against the NCATS MIPE library collection: Karpas417_ECACC cell viability assay (AID 1918961); conditions: Karpas417 myeloma viability, CellTiter-Glo ATP luminescence, 48 h; viability (% of DMSO): at 45.8 µM (top of the series); further: potency means the concentration at half of the fitted maximal effect
# Summary of the method: as §4
structure (smiles),measurement,setting,value
CCCc1cc(C(N)=S)ccn1,Potency,[1],inactive
same,Potency,[2],inactive
same,Potency,[3],inactive
same,Potency,[4],inactive
same,Potency,[5],inactive
same,Potency,[6],inactive
same,Potency,[7],inactive
same,Potency,[8],inactive
same,Potency,[9],inactive
same,Potency,[10],inactive
same,Potency,[11],inactive
same,Potency,[12],inactive
CCCc1nc(C)c2c(=O)[nH]c(-c3cc(S(=O)(=O)N4CCN(CC)CC4)ccc3OCC)nn12,Potency,[1],8.33 µM (active)
same,Potency,[2],5.9 µM (active)
same,Potency,[3],9.35 µM (active)
same,Potency,[4],7.43 µM (active)
same,Potency,[5],5.26 µM (active)
same,Potency,[8],3.72 µM (active)
same,Potency,[9],9.35 µM (active)
same,Potency,[13],5.26 µM (active)
same,Potency,[10],4.18 µM (active)
same,Potency,[11],10.5 µM (active)
same,Potency,[12],5.26 µM (active)
CN(C)CCc1c[nH]c2ccc(CS(=O)(=O)N3CCCC3)cc12,Potency,[1],inactive
same,Potency,[2],inactive
same,Potency,[3],inactive
same,Potency,[4],inactive
same,Potency,[5],inactive
same,Potency,[7],inactive
same,Potency,[14],16.6 µM (active)
same,Potency,[9],inactive
same,Potency,[13],inactive
same,Potency,[15],0.0074 µM (active)
same,Potency,[10],inactive
same,Potency,[11],inactive
Nc1nc(F)nc2c1ncn2[C@@H]1O[C@H](CO)[C@@H](O)[C@@H]1O,outcome,[16],inactive
same,Potency,[17],inactive
same,outcome,[18],inactive
same,Potency,[19],inactive
same,Potency,[1],0.187 µM (active)
same,Potency,[2],0.148 µM (active)
same,Potency,[3],0.418 µM (active)
same,Potency,[4],0.372 µM (active)
same,Potency,[5],0.264 µM (active)
same,Potency,[6],0.332 µM (active)
same,Potency,[8],0.526 µM (active)
same,Potency,[20],0.0469 µM (active)
same,Potency,[14],0.187 µM (active)
same,Potency,[9],0.662 µM (active)
same,Potency,[15],0.166 µM (active)
same,Potency,[10],0.235 µM (active)
same,Potency,[11],0.526 µM (active)
same,Potency,[12],0.296 µM (active)
COc1cc([C@@H]2c3cc4c(cc3[C@H](O)[C@H]3COC(=O)[C@H]23)OCO4)cc(OC)c1OC,Potency,[1],inactive
same,Potency,[2],inactive
same,Potency,[3],inactive
same,Potency,[4],inactive
same,Potency,[5],inactive
same,Potency,[6],inactive
same,Potency,[7],inactive
same,Potency,[8],0.001 µM (active)
same,Potency,[20],inactive
same,Potency,[14],inactive
same,Potency,[9],inactive
same,Potency,[15],inactive
same,Potency,[10],inactive
same,Potency,[12],inactive
CC(C)C[C@H](NC(=O)[C@H](CCc1ccccc1)NC(=O)CN1CCOCC1)C(=O)N[C@@H](Cc1ccccc1)C(=O)N[C@@H](CC(C)C)C(=O)[C@@]1(C)CO1,Potency,[1],0.0083 µM (active)
same,Potency,[2],0.001 µM (active)
same,Potency,[3],0.0105 µM (active)
same,Potency,[4],0.0066 µM (active)
same,Potency,[5],0.0074 µM (active)
same,Potency,[7],0.001 µM (active)
same,Potency,[8],0.001 µM (active)
same,Potency,[9],0.0235 µM (active)
same,Potency,[10],0.0074 µM (active)
same,Potency,[12],0.001 µM (active)
O=P(O)(O)C(O)(Cc1cccnc1)P(=O)(O)O,"activity change, negative = inhibition",[16],-16.9% [at 6.45 µM]
same,outcome,[16],inactive
same,Potency,[17],inactive
same,outcome,[18],inactive
same,Potency,[19],inactive
same,Potency,[1],inactive
same,Potency,[2],inactive
same,Potency,[3],inactive
same,Potency,[7],inactive
same,Potency,[8],inactive
same,Potency,[9],inactive
same,Potency,[11],inactive
O=C(O)CCn1c2c(c3ccccc31)C[C@H](NS(=O)(=O)c1ccc(F)cc1)CC2,outcome,[16],inactive
same,Potency,[17],1.68 µM (active)
same,outcome,[18],inactive
Cc1onc(-c2ccccc2Cl)c1C(=O)N[C@@H]1C(=O)N2[C@@H]1SC(C)(C)[C@@H]2C(=O)O,outcome,[16],inactive
same,Potency,[17],inactive
same,outcome,[18],inactive
same,Potency,[19],inactive
same,Potency,[1],inactive
same,Potency,[2],inactive
same,Potency,[3],inactive
same,Potency,[5],inactive
same,Potency,[7],inactive
same,Potency,[8],inactive
same,Potency,[20],inactive
same,Potency,[14],inactive
same,Potency,[9],inactive
same,Potency,[11],inactive
same,Potency,[12],inactive
CN1CCN(c2c(F)cc3c(=O)c(C(=O)O)cn(CCF)c3c2F)CC1,Potency,[1],inactive
same,Potency,[2],inactive
same,Potency,[3],inactive
same,Potency,[4],inactive
same,Potency,[5],inactive
same,Potency,[7],inactive
same,Potency,[8],inactive
same,Potency,[9],inactive
same,Potency,[11],inactive
same,Potency,[12],inactive
COc1cc2ncnc(Nc3cccc(Cl)c3)c2cc1OC,outcome,[16],inactive
same,Potency,[17],inactive
same,outcome,[18],inactive
same,Potency,[1],26.4 µM (active)
same,Potency,[3],0.0418 µM (active)
same,Potency,[5],26.4 µM (active)
same,Potency,[8],20.9 µM (active)
same,Potency,[10],33.2 µM (active)
same,Potency,[12],20.9 µM (active)
COc1cc(NCc2ccc3nc(N)nc(N)c3c2C)cc(OC)c1OC,Potency,[1],16.6 µM (active)
same,Potency,[2],18.7 µM (active)
same,Potency,[3],8.33 µM (active)
same,Potency,[4],0.935 µM (active)
same,Potency,[5],2.96 µM (active)
same,Potency,[7],6.62 µM (active)
same,Potency,[8],1.18 µM (active)
same,Potency,[20],4.18 µM (active)
same,Potency,[14],8.33 µM (active)
same,Potency,[9],0.418 µM (active)
same,Potency,[15],1.32 µM (active)
same,Potency,[10],3.72 µM (active)
same,Potency,[11],2.64 µM (active)
same,Potency,[12],4.18 µM (active)
CNC(=O)c1cc(Oc2ccc(NC(=O)Nc3ccc(Cl)c(C(F)(F)F)c3)cc2)ccn1,outcome,[16],inactive
same,Potency,[17],inactive
same,outcome,[18],inactive
same,Potency,[19],inactive
same,Potency,[1],20.9 µM (active)
same,Potency,[2],16.6 µM (active)
same,Potency,[3],18.7 µM (active)
same,Potency,[4],5.26 µM (active)
same,Potency,[5],23.5 µM (active)
same,Potency,[8],2.96 µM (active)
same,Potency,[14],11.8 µM (active)
same,Potency,[9],10.5 µM (active)
same,Potency,[10],23.5 µM (active)
same,Potency,[11],9.35 µM (active)
same,Potency,[12],6.62 µM (active)
COc1ccc(-c2ccc3cc(C(=O)O)ccc3c2)cc1C12CC3CC(CC(C3)C1)C2,Potency,[1],inactive
same,Potency,[2],inactive
same,Potency,[3],inactive
same,Potency,[4],inactive
same,Potency,[5],inactive
same,Potency,[8],inactive
same,Potency,[9],inactive
same,Potency,[15],inactive
same,Potency,[11],inactive
same,Potency,[12],inactive
